Measured values: PubChem BioAssay AID1745853 (National Center for Advancing Translational Sciences (NCATS), 2022)
“And” between values parts separate entries of the source, which are not always exact repeats. Identical values can stand only once. Screen size: about 25,000 compounds; about 970 (3.9%) were called active. Roughly 8% stayed inconclusive and do not appear here. No rule for the calls is given here. Only a selection was taken, and actives are over-represented in it overall.

How the values were obtained:
Experiment in all cases: Primary Screen for Target Class Profiling of Small Molecule Inhibitors of Methyltransferases
[1] = biological target: Catechol O-methyltransferase (Homo sapiens) (UniProt P21964); conditions: purified enzyme, MTase-Glo SAH luminescence; activity change, negative = inhibition: at 40 µM, stronger effect = lower value; outcome: 40 uM
Sequence of Catechol O-methyltransferase (Homo sapiens) (P21964 whole entry, looked up): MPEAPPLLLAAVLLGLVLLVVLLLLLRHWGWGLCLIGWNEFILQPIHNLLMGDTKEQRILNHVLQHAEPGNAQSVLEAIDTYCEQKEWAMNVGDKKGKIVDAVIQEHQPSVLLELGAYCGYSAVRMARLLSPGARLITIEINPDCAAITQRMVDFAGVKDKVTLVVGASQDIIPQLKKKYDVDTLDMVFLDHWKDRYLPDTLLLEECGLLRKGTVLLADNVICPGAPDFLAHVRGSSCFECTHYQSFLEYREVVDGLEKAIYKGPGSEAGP
Description: (§1) PI: Matthew D. Hall Ph.D. and Quinlin M. Hanson Ph.D.
(§2) National Center for Advancing Translational Sciences (NCATS)
(§3) National Institute of Health (NIH), Rockville, MD
(§4) Target class profiling (TCP) is a chemical biology approach amenable to investigating understudied biological targets. TCP is achieved by developing a generalizable assay platform and applying it to screen a curated set of compound libraries against representative members of a target class. Small molecule methyltransferases (SMMTase) are a subclass of methyltransferase that act on metabolites to modulate signaling pathways, metabolize xenobiotics, or balance the available methyl pool. We screened four curated libraries totaling 27,574 unique compounds against the SMMTases nicotinamide N-methyltransferase (NNMT), phenylethanolamine N-methyltransferase (PNMT), histamine N-methyltransferase (HNMT), glycine N-methyltransferase (GNMT), catechol O-methyltransferase (COMT), and guanidinoacetate N-methyltransferase (GAMT). The data generated by this TCP can be leveraged for informed tool molecule development. For example, in the associated publication we identified a chemotype of HNMT-selective inhibitors. Additionally, we identified a putative SMMTase-selective inhibitor with potential as a tool molecule for studying broader methyltransferase biology.
(§5) High-through put screening assays were developed at the National Center for Advancing Translational Science (NCATS) for the enzymes NNMT, PNMT, HNMT, GNMT, COMT, and GAMT. Enzymatic activity was measured as a function of SAM cofactor conversion using the MTase Glo kit (Promega) for all enzymes. All assays were performed in 1536-well format with substrates and SAM concentrations at KM values. Enzyme concentration and assay timing were optimized for 10-20% SAM conversion. Initial screening of 27,574 compounds was done as single-point assays using the highest compound concentration (40 uM). […] These compounds were replated in 11-point dose response and assayed against NNMT, PNMT, HNMT, GNMT, COMT, GAMT, and a counter-assay. The IC50 and efficacy (maximal response) values were determined for each dose-response curve. These values are also accounted for in the area under the curve (AUC) values.
(§6) PROTOCOL TABLE (as described by Inglese J, Shamu CE and Guy RK. 2007)
(§7) SEQUENCE No. (e.g., 1, 2, 3, etc.); […] (e.g., Cells, Incubation, Reagent, etc.); VALUE; DESCRIPTION.
(§8) 1; Reagent; 2 uL; SMMTase Enzyme (2x) in reaction buffer, columns 1- 48.
(§9) 2; Reagent; 1 uL; SAM (4x) in reaction buffer, columns 1-48.
(§10) 3; Controls; 23 nL; DMSO in column 4; sinefungin in DMSO (0 uM - 40 uM) in 7-point 1:2 dilution series (n = 2) in column 2.
(§11) 4; Compounds; 23 nL; Columns 5-48.
(§12) 5; Reagent; 1 uL; Substrate (4x) in reaction buffer, columns 2-48.
(§13) 6; Time; 20-30 min; Incubation.
(§14) 7; Reagent; 1 uL; MTase-Glo reagent (5X), columns 1-48.
(§15) 8; Time; 30 min; Incubation.
(§16) 9; Reagent; 5 uL; MTase-Glo Detection reagent, columns 1-48.
(§17) 10; Time; 30 min; Incubation, luminescence evolution.
(§18) 11; Detection; Luminescence; ViewLux uHTS Microplate Imager (PerkinElmer).
(§19) NOTES (numbers refer to Sequence numbers above)
(§20) 1, 2, 5. White Medium Binding Greiner 1536-well plates (Cat #789175-F, Greiner Bio-One, Monroe, NC); Reaction buffer: 50 mM Tris, pH 8.0, 3 mM MgCl2, 1 mM EDTA, 50 mM NaCl, 1 mM DTT, and 0.1 mg/mL BSA. Evaporation was prevented by covering assay plates with metal lids containing holes to allow gas diffusion.
(§21) 1. Six SMMTase were profiled: HNMT, GNMT, PNMT, COMT, NNMT, GAMT
(§22) 5. The corresponding substrate was used for each enzyme: HNMT - 5.3 uM Histamine; GNMT - >500 uM Glycine; PNMT - 16.2 uM Norephinephrine; COMT - 13.7 uM Norephinephrine; NNMT - 3.8 uM Nicotinamide; GAMT - 2.5 uM Guanidinoacetate.6, 8, 10. Room temperature
(§23) 6. Final reaction conditions: 10 nM COMT, 5 uM SAM, 15 uM norepinephrine, 50 mM Tris, pH 8.0, 3 mM MgCl2, 1 mM EDTA, 50 mM NaCl, 1 mM DTT, and 0.1 mg/mL BSA; refer to tables 2 and S1 for specific timing.
8. […]

[2] = biological target: Glycine N-methyltransferase (Homo sapiens) (UniProt Q14749); conditions: purified enzyme, MTase-Glo SAH luminescence; measured here: GNMT inhibition; at 40 µM; stronger effect = lower value
Sequence of Glycine N-methyltransferase (Homo sapiens) (Q14749 whole entry, looked up): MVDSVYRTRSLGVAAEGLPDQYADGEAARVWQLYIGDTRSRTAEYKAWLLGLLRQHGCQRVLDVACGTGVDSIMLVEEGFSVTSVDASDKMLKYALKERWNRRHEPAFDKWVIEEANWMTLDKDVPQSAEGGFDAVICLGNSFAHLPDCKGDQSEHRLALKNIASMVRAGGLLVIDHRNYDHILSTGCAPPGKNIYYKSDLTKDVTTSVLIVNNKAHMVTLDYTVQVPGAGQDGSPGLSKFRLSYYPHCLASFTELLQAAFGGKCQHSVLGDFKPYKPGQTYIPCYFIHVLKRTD
Description: as §1, §2, §3, §4, §5, §6, §7, §8, §9, §10, §11, §12, §13, §14, §15, §16, §17, §18, §19, §20, §21, §22, §23
8. […]

[3] = biological target: Guanidinoacetate N-methyltransferase (Homo sapiens) (UniProt Q14353); conditions: purified enzyme, MTase-Glo SAH luminescence; measured here: GAMT inhibition; at 40 µM; stronger effect = lower value
Description: as §1, §2, §3, §4, §5, §6, §7, §8, §9, §10, §11, §12, §13, §14, §15, §16, §17, §18, §19, §20, §21, §22, §23
8. […]

[4] = biological target: Histamine N-methyltransferase (Homo sapiens) (UniProt P50135); conditions: purified enzyme, MTase-Glo SAH luminescence; measured here: HNMT inhibition; at 40 µM; stronger effect = lower value
Sequence of Histamine N-methyltransferase (Homo sapiens) (P50135 whole entry, looked up): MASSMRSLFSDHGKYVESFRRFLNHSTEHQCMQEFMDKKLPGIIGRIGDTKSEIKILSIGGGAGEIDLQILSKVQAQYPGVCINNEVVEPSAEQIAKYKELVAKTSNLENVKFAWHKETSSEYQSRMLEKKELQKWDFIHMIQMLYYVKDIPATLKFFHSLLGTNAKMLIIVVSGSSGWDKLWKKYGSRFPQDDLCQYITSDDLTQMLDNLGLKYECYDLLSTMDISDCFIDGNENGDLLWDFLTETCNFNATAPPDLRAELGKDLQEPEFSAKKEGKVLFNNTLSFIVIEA
Description: as §1, §2, §3, §4, §5, §6, §7, §8, §9, §10, §11, §12, §13, §14, §15, §16, §17, §18, §19, §20, §21, §22, §23
8. […]

[5] = biological target: Nicotinamide N-methyltransferase (Homo sapiens) (UniProt P40261); conditions: purified enzyme, MTase-Glo SAH luminescence; measured here: NNMT inhibition; at 40 µM; stronger effect = lower value
Sequence of Nicotinamide N-methyltransferase (Homo sapiens) (P40261 whole entry, looked up): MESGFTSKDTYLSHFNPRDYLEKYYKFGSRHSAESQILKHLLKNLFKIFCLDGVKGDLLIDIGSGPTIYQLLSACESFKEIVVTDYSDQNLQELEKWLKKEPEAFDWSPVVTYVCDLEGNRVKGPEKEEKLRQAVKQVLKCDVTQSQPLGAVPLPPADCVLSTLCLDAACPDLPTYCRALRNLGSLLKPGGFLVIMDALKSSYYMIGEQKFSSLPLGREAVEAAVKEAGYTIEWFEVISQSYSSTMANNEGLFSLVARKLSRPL
Description: as §1, §2, §3, §4, §5, §6, §7, §8, §9, §10, §11, §12, §13, §14, §15, §16, §17, §18, §19, §20, §21, §22, §23
8. […]

[6] = biological target: Phenylethanolamine N-methyltransferase (Homo sapiens) (UniProt P11086); conditions: purified enzyme, MTase-Glo SAH luminescence; measured here: PNMT inhibition; at 40 µM; stronger effect = lower value
Sequence of Phenylethanolamine N-methyltransferase (Homo sapiens) (P11086 whole entry, looked up): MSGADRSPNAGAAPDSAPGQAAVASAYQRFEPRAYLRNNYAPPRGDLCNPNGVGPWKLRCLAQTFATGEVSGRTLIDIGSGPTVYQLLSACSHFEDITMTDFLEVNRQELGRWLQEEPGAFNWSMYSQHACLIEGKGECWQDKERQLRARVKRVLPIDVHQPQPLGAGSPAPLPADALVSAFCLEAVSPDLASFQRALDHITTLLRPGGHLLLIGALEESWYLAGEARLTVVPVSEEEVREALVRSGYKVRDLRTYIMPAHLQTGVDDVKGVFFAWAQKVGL
Description: as §1, §2, §3, §4, §5, §6, §7, §8, §9, §10, §11, §12, §13, §14, §15, §16, §17, §18, §19, §20, §21, §22, §23
8. […]
% is scaled to controls: 0 for no effect and ±100 for the full control effect.

Row | SMILES | activity change, negative = inhibition [1] | activity change, negative = inhibition [2] | activity change, negative = inhibition [3] [%] | activity change, negative = inhibition [4] | activity change, negative = inhibition [5] | activity change, negative = inhibition [6]
1 | CCCn1c(=O)c2ccc(C(=O)NC(C)C)cc2n2c(=O)n(CC(=O)NCc3ccccc3Cl)nc12 | 4.33% (inactive) | 2.57% | 1.92 | 6.44% | 8% | 4.03%
2 | COC1CCN(CC2CCCCCN2C(=O)NCc2ccc(F)cc2)CC1 (configuration not stated) | 0.269% (inactive) | -0.541% | -1.47 | 0.992% | 0.892% | -1.43%
3 | O=C(O)CC1CCC(c2ccc(-c3ccc(Nc4ccc(C(F)(F)F)nc4)cn3)cc2)CC1 (configuration not stated) | 17.9% (active) | -52.1% | -12.8 | 1.31% | -35.3% | -4.28%
4 | O=C(CCn1ccc2cc(S(=O)(=O)N3CCCC3)ccc21)NCc1cccc(Cl)c1 | -5.13% (inactive) | -5.66% | 0 | -0.957% | -15.3% | -7.6%
5 | COc1c2c(c(C)c3c1C(=O)OC3)OC1(C)CC(O)C34OC(O)(CCC3(C)C1C2)OC4(C)C (configuration not stated) | -2.85% (inactive) | -1.14% | -7.45 | -0.188% | -20.3% | -0.001%
6 | CN(C)CCN(C)[C@H]1[C@@H]2OC[C@@H](O2)[C@@H](NCc2ccc(N(C)C)cc2)[C@@H]1O | 2.76% (inactive) | 0.488% | 1.19 | 0.035% | -5% | 0.902%
7 | CC(C)n1c(=O)c2ccc(C(=O)NC3CCCCC3)cc2n2c(=O)n(CC(=O)NC3CCCCC3)nc12 | -2.65% (inactive) | -0.578% | -0.047 | 2.13% | -1.76% | -1.89%
8 | CCCn1c(=O)c2ccc(C(=O)NC(C)CC)cc2n2c(=O)n(CC(=O)Nc3ccccc3)nc12 (configuration not stated) | -0.37% (inactive) | 0.266% | 3.33 | 0.842% | -0.601% | 3.03%
9 | CC(C)c1nccn1CCCNc1nc(-c2ccncc2)nc2c1cnn2C | -44.5% (active) | -59.1% | -50.1 | -86% | -53% | -25.5%
10 | COc1ccccc1N1CCN(C(=O)C[C@@H]2C[C@@H](C(C)C)[C@H](CO)C=C2C)CC1 | -4.58% (inactive) | -5.78% | -7.59 | -2.03% | -11.8% | 3.34%
11 | CN(CC(=O)N1CCC2(CCNCC2)CC1)Cc1cccnc1 | -5.94% (inactive) | -3.63% | -4.3 | -5.87% | -4.19% | -3.85%
12 | Clc1cc(NCc2ccccn2)n2nccc2n1 | -4.71% (inactive) | -11.1% | -2.25 | -0.734% | -13.1% | 6.59%
13 | Cc1nc2c(c(NC3CC3)n1)CCN(C(=O)CCc1cccnc1)CC2 | -0.626% (inactive) | -3.41% | -8.98 | -2.51% | -8.36% | -4.07%
14 | COc1cccc(-c2ccc(C(=O)NCCN[S+](=O)([O-])c3cccs3)cc2)c1 | 1.95% (inactive) | -8.51% | -1.67 | -4.59% | -5.98% | -13%
15 | CC(C)Cn1c(=O)c2ccccc2n2c(=O)n(Cc3ccccc3Cl)nc12 | 3.16% (inactive) | 2.72% | 1.02 | 6.97% | -2.52% | 3.52%
16 | CN1CCCN(S(=O)(=O)c2cccs2)c2ccccc21 | -6.9% (inactive) | -11.1% | -3.04 | -16.1% | -12.8% | -18.8%
17 | CCCn1c(=O)c2cc(Cl)ccc2n2c(SCC(=O)Nc3ccc(Cl)cc3)nnc12 | -0.206% (inactive) | -6.08% | 4.35 | 1.24% | -3.29% | 1.76%
18 | O=C(N[C@@H]1CN(C2CCOCC2)CC[C@@H]1CO)c1ccccc1 | -14.8% (inactive) | -7.11% | -12.7 | -6.52% | -17.2% | -14.2%
19 | CCOc1ccccc1CN1C(=O)c2ccc(-c3ccco3)n2CC1(C)C(=O)NC1CCCCC1 (configuration not stated) | 5.26% (inactive) | -1.1% | 0 | 5.47% | 3.87% | 0.061%
20 | CN1C(=O)C2(CCN(Cc3cccn3C)C2)c2ccccc21 (configuration not stated) | -4.01% (inactive) | -11.7% | -5.16 | -17.5% | -15.9% | -0.794%
21 | O=C(Cn1nc2n(Cc3ccc(F)cc3)c(=O)c3ccccc3n2c1=O)c1cccc(Cl)c1 | 5.66% (inactive) | 4.51% | 0 | 7.94% | -8.66% | 4.49%
22 | O=C(N[C@@H]1CN(c2ccncn2)C[C@H]1CO)C1CCCC1 | -2.82% (inactive) | -3.56% | -4.46 | -1.77% | -6.98% | -3.66%
23 | Cn1c(=O)n(C)c2cc(Nc3nc4ccccc4nc3NS(=O)(=O)c3ccc(Cl)cc3)ccc21 | 3.8% (inactive) | 7.68% | -3.35 | -4.47% | 0.13% | -6.48%
24 | Cc1cc(Cl)ccc1OCC(=O)N1CC(CO)C2(CCNCC2)C1 (configuration not stated) | 2.63% (inactive) | -0.912% | -2.42 | -7.34% | 1.44% | 4.28%
25 | CC(C)CCn1c(=O)c2ccc(C(=O)NC(C)C)cc2n2c(=O)n(CC(=O)Nc3ccccc3)nc12 | 3.2% (inactive) | 2.47% | 0 | -0.014% | 2.58% | 3.82%
26 | CC[C@@H](c1ccc(F)c(F)c1)n1c(C(=O)OC)c(-c2ccno2)[nH]c1=S | 6.91% (inactive) | 1.62% | 4.04 | 10.6% | -18.4% | -1.86%
27 | Cc1cn(CCN2CCN(c3ccccc3-c3cc(C#N)cc(C(=O)NCCCN4CCCC4)c3)CC2)c2ccccc12 | -11% (active) and 25.9% (active) | 0.523% and -14.2% | 12 | -86.5% and -77.8% | -17.4% and 7.48% | -1.62% and 35.5%
